The results in this text go back to the antibiotic and cytotoxicity screens of Wong et al. (2023).

About 1,500 (3.8%) of roughly 39,000 compounds were called active. What follows is part of a selection rich in actives, with near analogues and random picks from the rest.

For this assay, the system named is HSkMC (human skeletal muscle cells). Nature of the assay: cytotoxicity call (relative viability < 0.9). The following applies: 10 µM.
Take `Cc1cc(N(C)C)ccc1C[C@@H](C)N`: the cytotoxicity call is “inactive”.

On to `CC(=O)NN1Cc2ccccc2C1=N`, for which the cytotoxicity call was “inactive”.

With `[N-]=[N+]=NCc1ccccc1C[C@@]1(C(=O)NCCN2CCOCC2)N=C(c2ccc(OCCCO)cc2)O[C@@H]1c1ccccc1N=[N+]=[N-]`, the cytotoxicity call is “inactive”.

Turning to `C1COC2(CCNCC2)OC1`, the cytotoxicity call is “inactive”.

For the compound `C[C@@]1(C(=O)O)[C@H]2CC[C@@H](O2)[C@@]1(C)C(=O)O`, the cytotoxicity call was “active”.

As to `CN[C@H]1C[C@@H](N)[C@H](O)[C@@H](O[C@@H]2O[C@H](CO)[C@H](O)[C@@H]3O[C@@]4(O[C@H]23)O[C@H]([C@@H](N)CO)[C@H](O)[C@H](O)[C@H]4O)[C@@H]1O`, the cytotoxicity call is “active”.

`[N-]=[N+]=NCc1ccccc1C[C@]1(C(=O)N2CCCCC2)N=C(c2ccc(OCCCO)cc2)O[C@H]1c1ccccc1N=[N+]=[N-]`: the cytotoxicity call is “inactive”.

Regarding `C=CCC1(C(C)CCC)C(=O)N=C([S-])NC1=O.[Na+]` (stereo unspecified), the cytotoxicity call is “inactive”.

Regarding `C[C@H]1C[C@H]2CNCC[C@@H]2O1`, the cytotoxicity call is “inactive”.

Take `COC(=O)[C@@]1(Cc2ccccc2N=[N+]=[N-])N=C(c2ccc(OCCCO)cc2)O[C@H]1c1ccccc1N=[N+]=[N-]`: the cytotoxicity call is “active”.

Turning to `CCC1CN2CCc3cc(OC)c(OC)cc3C2CC1CC1NCCc2cc(OC)c(OC)cc21.Cl.Cl` (stereo unspecified), the cytotoxicity call was “inactive”.

For the compound `NSC(=S)N1CCCC1`, the cytotoxicity call is “inactive”.

Regarding `C[C@]12CC[C@](C)(O1)[C@H](C(=O)O)[C@@H]2C(=O)O`, the cytotoxicity call is “inactive”.

For the compound `CC12CCC3C(CCC4(O)CC(O)CCC34C=O)C1(O)CCC2C1=CC(=O)OC1` (stereo unspecified), the cytotoxicity call is “active”.

Take `CC(=O)OCC1=C(C(=O)O)N2C(=O)[C@@H](NC(=O)CCC[C@@H](N)C(=O)O)[C@@H]2SC1`: the cytotoxicity call was “inactive”.

For `O=C1C=C2C(=CCOC2O)O1` (stereo unspecified), the cytotoxicity call was “active”.

Consider `O=[N+]([O-])c1cc([As](=O)(O)O)ccc1O`, for which the cytotoxicity call was “inactive”.

As to `C[CH2][Hg][S]c1ccccc1C(=O)[O-].[Na+]`, the cytotoxicity call was “active”.

Regarding `C[C@H]1CN(C)[C@@H](C)C[C@@H]1n1[nH]c(=O)cc1N`, the cytotoxicity call was “inactive”.

`CN1C(=O)[C@]23CC4=CC=C[C@H](O)[C@H]4N2C(=O)[C@@]1(CO)SS3`: the cytotoxicity call is “active”.

Regarding `COC(=O)[C@@]1(Cc2ccccc2CN=[N+]=[N-])N=C(c2ccc(OCCCO)cc2)O[C@H]1c1ccccc1N=[N+]=[N-]`, the cytotoxicity call is “inactive”.

For the compound `CC(=O)OC1CC(OC(C)=O)C2(C)C(CC(OC(C)=O)C3(C)C2CCC2(C)C(c4ccoc4)C(=O)C4OC423)C1(C)C` (stereo unspecified), the cytotoxicity call was “inactive”.

For the compound `FCCN1C[C@H]2CCN[C@H]2C1`, the cytotoxicity call was “inactive”.

For `CC(=O)[C@]12[C@@H]3CC=C[C@H]1N2CC3` (stereo partly specified), the cytotoxicity call is “inactive”.

Turning to `CC1=C2C(=COC(C)C2C)C(O)=C(C(=O)O)C1=O` (stereo unspecified), the cytotoxicity call was “inactive”.

For `Cn1cc([C@@]23C[C@]2(C)COC3=O)cn1`, the cytotoxicity call was “inactive”.

Regarding `COc1ccc(OC(=O)N(C)C[C@@H]2OCc3ccccc3-c3c(n(C)c4ccccc34)C(=O)N([C@H](C)CO)C[C@@H]2C)cc1`, the cytotoxicity call is “inactive”.

Consider `Cc1cccc(CN2C[C@H]3OCCN(C)[C@H]3C2)n1`, for which the cytotoxicity call was “inactive”.

In the case of `COC1C(O)C(C)OC(OC2CCC3(C)C4CCC5(C)C(C6=CC(=O)OC6)CCC5(O)C4CCC3(O)C2)C1O` (stereo unspecified), the cytotoxicity call is “inactive”.

For `Cc1noc(C)c1CN1CCNCC1`, the cytotoxicity call is “inactive”.

As for `COc1ccc(C2(CN)CCCC2)cc1`, the cytotoxicity call is “inactive”.

`COc1ccc(OC(=O)N(C)C[C@@H]2OCc3ccccc3-c3c(n(C)c4ccccc34)C(=O)N([C@@H](C)CO)C[C@H]2C)cc1`: the cytotoxicity call is “inactive”.

With `COC(=O)NC(=S)Nc1ccccc1NC(=S)NC(=O)OC`, the cytotoxicity call was “active”.

Consider `CC(=O)O[C@H]1C[C@@H]2CC[C@@H]3[C@H](CC[C@@]4(C)[C@H]3C[C@H]([N+]3(C)CCCCC3)[C@@H]4OC(C)=O)[C@@]2(C)C[C@@H]1[N+]1(C)CCCCC1`, for which the cytotoxicity call is “inactive”.

For the compound `CCOCC(=O)N[C@H]1CCSC1=O`, the cytotoxicity call was “inactive”.

For `COC(=O)[C@@]1(Cc2ccccc2N=[N+]=[N-])N=C(c2ccc(OCCCO)cc2)O[C@H]1c1ccccc1CN=[N+]=[N-]`, the cytotoxicity call was “inactive”.

For the compound `COc1cc(CCN)ccc1O`, the cytotoxicity call is “inactive”.

As for `NC[C@@H](O)c1ccccc1`, the cytotoxicity call is “inactive”.

On to `Cl.Oc1noc2c1CCNC2`, for which the cytotoxicity call is “inactive”.

For the compound `CC1=C2CC3C(CC=C4CC(O)CCC43C)C2CCC12OC1CC(C)CNC1C2C` (stereo unspecified), the cytotoxicity call was “inactive”.

On to `O=C1C=C2C(=CCO[C@@H]2O)O1`, for which the cytotoxicity call was “inactive”.

In the case of `CC(=O)N[C@@H]1[C@H](O[C@@H]2O[C@H](C[C@@H](O)[C@H]3O[C@@H](n4ccc(=O)[nH]c4=O)[C@H](O)[C@@H]3O)[C@H](O)[C@H](O)[C@H]2NC(=O)/C=C/CCCCCCCCC(C)C)O[C@@H](CO)[C@H](O)[C@H]1O`, the cytotoxicity call is “inactive”.

Regarding `C[C@]12CCC(=O)C[C@@H]1CC[C@@H]1[C@@H]2CC[C@]2(C)C(=O)CC[C@@H]12` [5alpha-ANDROSTAN-3,17-DIONE ], the cytotoxicity call is “inactive”.

As to `Cc1cc([C@@H](C#N)c2ccc(Cl)cc2)c(Cl)cc1NC(=O)c1cc(I)cc(I)c1O`, the cytotoxicity call is “active”.

For `CCC(C(=O)[O-])C1CCC(C)C(C(C)C(O)C(C)C(=O)C(CC)C2OC3(C=CC(O)C4(CCC(C)(C5CCC(O)(CC)C(C)O5)O4)O3)C(C)CC2C)O1.[Na+]` (stereo unspecified), the cytotoxicity call was “inactive”.

`CC12CCC3C(CCC4CC(O)CCC43C)C1CCC2=O` (stereo unspecified): the cytotoxicity call was “inactive”.

Turning to `Cc1ncc(CNC(=O)N(CCCl)N=O)c(N)n1.Cl`, the cytotoxicity call is “inactive”.

As to `C=CCN1C(=O)NC(=O)/C(=C/c2ccco2)C1=O`, the cytotoxicity call was “active”.

Consider `CC(C)C[C@@H](NC(=O)[C@H](Cc1ccccc1)NC(=O)CNC(=O)[C@@H](C)NC(=O)[C@@H](N)Cc1ccc(O)cc1)C(=O)O`, for which the cytotoxicity call was “inactive”.

Turning to `CCOC(=O)c1c(CN2CCN(c3ccccc3)CC2)n(Cc2ccccc2)c2cc(Br)c(O)cc12`, the cytotoxicity call was “active”.

As for `O=c1[nH]c(=O)n(Cl)c(=O)n1Cl`, the cytotoxicity call is “inactive”.

For `CC[C@@H]1/C=C/C=C/C[C@H](C)[C@@H](O)[C@](C)(O)C(=O)[C@H](C)[C@@H](O)[C@H](C)C(=O)[C@H](C)[C@@H](O)[C@H](C)/C=C/C(=O)O[C@H]2[C@@H](C)[C@@H](CC1)O[C@@]1(CC[C@@H](C)[C@@H](C[C@H](C)O)O1)[C@@H]2C`, the cytotoxicity call was “inactive”.

Regarding `Clc1ccc(C(c2ccc(Cl)cc2)C(Cl)(Cl)Cl)cc1`, the cytotoxicity call was “inactive”.

As to `CCCCCCCCCC(=O)O[C@@H]1[C@@H](C)[C@@]2(O)[C@@H](C=C(CO)C[C@]3(O)C(=O)C(C)=C[C@@H]23)[C@@H]2C(C)(C)[C@]12OC(=O)CCCCCCCCC`, the cytotoxicity call was “inactive”.

As for `CCC1(C2OC(C3OC(O)(CO)C(C)CC3C)CC2C)CCC(C2(C)CCC3(CC(O)C(C)C(C(C)C(OC)C(C)C(=O)[O-])O3)O2)O1.[Na+]` (stereo unspecified), the cytotoxicity call was “inactive”.

`C=C(C)C1Cc2c(ccc3c2OC2COc4cc(OC)c(OC)cc4C2C3=O)O1` (stereo unspecified): the cytotoxicity call is “inactive”.

Consider `c1cn(C[C@H]2CC[C@H]3NCCO[C@@H]23)cn1`, for which the cytotoxicity call was “inactive”.

On to `C=C(CCCCCCCCCCCCCCCC)OOC[C@@H](COP(=O)(ON)O[C@@H]1[C@H](O)[C@H](O)[C@@H](OP(=O)(O)ON)[C@H](OP(=O)(O)ON)[C@H]1O)OOC(=C)CC/C=C/C/C=C/C/C=C/C/C=C/CCCCC` (stereo partly specified), for which the cytotoxicity call was “inactive”.

Consider `CNC(=O)Oc1cccc2ccccc12`, for which the cytotoxicity call is “inactive”.

On to `CNC(=O)Oc1ccc2c(c1)C1(C)CCN(C)C1N2C` (stereo unspecified), for which the cytotoxicity call was “inactive”.

On to `CCC[C@@H](CN)c1ccc(F)cc1`, for which the cytotoxicity call is “inactive”.
